How the values were obtained:
Assay in all cases: DAPPL (digital affinity profiling via proximity ligation, sequencing); 10 mM Tris-HCl pH 7.5, 50 mM NaCl, 1 mM DTT, 4% glycerol, room temperature, 30 min; GST-TFs on glutathione beads, 16-mer random dsDNA library, 0.1% formaldehyde crosslink after washing; high values mean tight binding
Settings in all cases: protein: recombinant; tags: N-terminal GST; dsDNA, one strand shown
FLI1 = biological target: T1, FLI1 (Homo sapiens, UniProt Q01543 1-452)
T1 sequence: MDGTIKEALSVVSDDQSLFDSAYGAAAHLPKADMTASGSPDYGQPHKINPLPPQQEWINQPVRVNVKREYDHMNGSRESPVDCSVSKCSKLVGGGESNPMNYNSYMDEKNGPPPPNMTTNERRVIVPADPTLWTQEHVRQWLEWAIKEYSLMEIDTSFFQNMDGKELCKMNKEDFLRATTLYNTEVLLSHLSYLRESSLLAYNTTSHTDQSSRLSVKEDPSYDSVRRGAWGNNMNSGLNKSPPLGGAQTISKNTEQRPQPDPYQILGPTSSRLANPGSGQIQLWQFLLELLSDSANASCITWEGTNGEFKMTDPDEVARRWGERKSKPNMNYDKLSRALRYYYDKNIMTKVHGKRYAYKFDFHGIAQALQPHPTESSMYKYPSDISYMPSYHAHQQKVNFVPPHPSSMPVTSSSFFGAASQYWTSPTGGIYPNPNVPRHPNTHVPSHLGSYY
In short: (§1)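 Human transcription factors fused to GST were expressed in yeast, captured on glutathione beads, given DNA barcodes and pooled with a GST-only negative control. Pools were incubated with 200 nmole of a 16-mer random double-stranded DNA library in Tris/NaCl/DTT/glycerol buffer at room temperature for 30 min. They were then washed, crosslinked with 0.1% formaldehyde, proximity-ligated (BsaI/T4 ligase, 1 h, 37 °C), PCR-amplified and sequenced on an Illumina NextSeq500. Binding signal is each 6-mer's read frequency for a factor divided by its frequency for the GST control.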

ELK1 = biological target: T2, ELK1 (Homo sapiens, UniProt P19419 1-428)
T2 sequence: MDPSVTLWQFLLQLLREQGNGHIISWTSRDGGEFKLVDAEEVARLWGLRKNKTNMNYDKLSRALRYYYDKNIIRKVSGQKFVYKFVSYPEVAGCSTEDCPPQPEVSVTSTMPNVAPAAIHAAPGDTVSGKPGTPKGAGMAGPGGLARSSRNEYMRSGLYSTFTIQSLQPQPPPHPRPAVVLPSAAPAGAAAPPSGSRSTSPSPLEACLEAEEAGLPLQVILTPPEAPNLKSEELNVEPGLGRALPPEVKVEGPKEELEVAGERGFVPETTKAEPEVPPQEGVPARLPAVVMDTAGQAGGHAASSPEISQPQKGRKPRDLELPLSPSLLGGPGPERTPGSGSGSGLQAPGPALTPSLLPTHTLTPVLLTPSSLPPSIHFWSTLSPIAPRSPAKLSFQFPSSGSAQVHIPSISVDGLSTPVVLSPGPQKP
In short: as §1

GABPA = biological target: T3, GABPA (Homo sapiens, UniProt Q06546 1-454)
T3 sequence: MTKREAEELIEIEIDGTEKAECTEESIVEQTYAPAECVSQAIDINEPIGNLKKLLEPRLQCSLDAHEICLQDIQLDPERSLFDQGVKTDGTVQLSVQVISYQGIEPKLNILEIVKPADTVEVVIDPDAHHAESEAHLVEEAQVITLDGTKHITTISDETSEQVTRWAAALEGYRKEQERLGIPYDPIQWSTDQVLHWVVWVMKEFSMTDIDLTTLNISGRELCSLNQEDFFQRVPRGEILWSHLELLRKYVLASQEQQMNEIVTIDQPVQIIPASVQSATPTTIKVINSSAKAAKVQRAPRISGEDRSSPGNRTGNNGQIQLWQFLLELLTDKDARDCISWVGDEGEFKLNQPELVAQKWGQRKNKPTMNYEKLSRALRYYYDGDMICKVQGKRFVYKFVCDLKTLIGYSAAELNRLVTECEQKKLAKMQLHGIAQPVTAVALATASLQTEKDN
In short: as §1

ERG = biological target: T4, ERG (Homo sapiens, UniProt P11308 1-479)
T4 sequence: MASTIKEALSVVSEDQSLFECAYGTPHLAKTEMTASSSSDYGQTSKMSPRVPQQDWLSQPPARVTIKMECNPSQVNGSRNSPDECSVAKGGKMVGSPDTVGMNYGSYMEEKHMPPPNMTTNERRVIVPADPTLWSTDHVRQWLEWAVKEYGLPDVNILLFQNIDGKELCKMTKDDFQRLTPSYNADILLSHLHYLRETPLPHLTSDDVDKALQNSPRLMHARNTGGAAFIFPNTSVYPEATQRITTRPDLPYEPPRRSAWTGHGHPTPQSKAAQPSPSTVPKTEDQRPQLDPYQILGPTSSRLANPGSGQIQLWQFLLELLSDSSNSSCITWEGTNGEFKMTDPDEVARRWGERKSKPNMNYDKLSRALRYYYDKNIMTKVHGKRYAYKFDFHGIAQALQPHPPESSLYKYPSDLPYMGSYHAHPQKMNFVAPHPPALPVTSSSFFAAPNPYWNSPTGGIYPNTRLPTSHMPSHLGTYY
In short: as §1

ELF1 = ELF1 (Homo sapiens, UniProt P32519 1-619)
Sequence of ELF1 (P32519 whole entry): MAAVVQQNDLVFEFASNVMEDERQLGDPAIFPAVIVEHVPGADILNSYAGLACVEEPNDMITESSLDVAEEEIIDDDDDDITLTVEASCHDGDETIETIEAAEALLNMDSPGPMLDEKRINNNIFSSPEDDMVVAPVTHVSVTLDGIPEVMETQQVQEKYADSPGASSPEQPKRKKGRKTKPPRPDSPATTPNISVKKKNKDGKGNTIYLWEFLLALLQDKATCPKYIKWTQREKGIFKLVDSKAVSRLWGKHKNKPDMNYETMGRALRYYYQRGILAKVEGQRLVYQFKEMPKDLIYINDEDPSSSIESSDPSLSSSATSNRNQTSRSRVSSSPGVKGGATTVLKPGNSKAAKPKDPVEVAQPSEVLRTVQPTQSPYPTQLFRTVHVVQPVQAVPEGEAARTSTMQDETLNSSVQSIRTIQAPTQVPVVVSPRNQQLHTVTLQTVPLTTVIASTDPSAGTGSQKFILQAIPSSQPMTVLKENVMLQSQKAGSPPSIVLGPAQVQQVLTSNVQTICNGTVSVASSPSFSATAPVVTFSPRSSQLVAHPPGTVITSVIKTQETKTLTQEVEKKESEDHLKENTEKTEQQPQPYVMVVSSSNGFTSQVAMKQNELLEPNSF
In short: as §1

ELK3 = biological target: T5, ELK3 (Homo sapiens, UniProt P41970 1-407)
T5 sequence: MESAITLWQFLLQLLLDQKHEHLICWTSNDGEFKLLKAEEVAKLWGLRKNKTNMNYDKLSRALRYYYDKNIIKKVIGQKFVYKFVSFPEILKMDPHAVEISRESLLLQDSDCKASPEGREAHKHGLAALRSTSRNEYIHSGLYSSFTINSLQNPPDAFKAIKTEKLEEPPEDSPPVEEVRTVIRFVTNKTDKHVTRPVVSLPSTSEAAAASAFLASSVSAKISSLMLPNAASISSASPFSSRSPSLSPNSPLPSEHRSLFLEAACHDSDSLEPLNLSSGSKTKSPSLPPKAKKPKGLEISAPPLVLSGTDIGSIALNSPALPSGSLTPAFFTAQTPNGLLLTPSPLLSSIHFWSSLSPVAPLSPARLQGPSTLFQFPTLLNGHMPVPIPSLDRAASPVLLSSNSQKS
In short: as §1

SPIC = biological target: T6, SPIC (Homo sapiens, UniProt Q8N5J4 1-248)
T6 sequence: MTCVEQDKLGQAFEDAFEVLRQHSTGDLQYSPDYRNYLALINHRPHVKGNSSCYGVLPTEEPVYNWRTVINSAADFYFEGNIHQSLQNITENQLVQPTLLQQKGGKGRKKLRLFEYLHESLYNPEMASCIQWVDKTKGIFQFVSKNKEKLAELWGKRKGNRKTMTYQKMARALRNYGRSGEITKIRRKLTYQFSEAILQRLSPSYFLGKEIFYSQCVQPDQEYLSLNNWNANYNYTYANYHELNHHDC
In short: as §1

ELK4 = biological target: T7, ELK4 (Homo sapiens, UniProt P28324-2 1-405)
T7 sequence: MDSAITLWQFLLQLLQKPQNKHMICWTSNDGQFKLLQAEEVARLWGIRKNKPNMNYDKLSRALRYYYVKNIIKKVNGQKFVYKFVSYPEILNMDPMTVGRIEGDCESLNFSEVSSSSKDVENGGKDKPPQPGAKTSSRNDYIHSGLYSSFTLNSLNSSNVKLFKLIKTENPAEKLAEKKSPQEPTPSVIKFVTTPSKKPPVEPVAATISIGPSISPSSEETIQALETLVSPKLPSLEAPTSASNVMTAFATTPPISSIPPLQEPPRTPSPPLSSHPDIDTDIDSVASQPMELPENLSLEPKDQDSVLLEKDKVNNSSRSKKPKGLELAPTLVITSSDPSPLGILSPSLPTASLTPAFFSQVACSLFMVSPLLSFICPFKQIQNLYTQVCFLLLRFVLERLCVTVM
In short: as §1

ERF = biological target: T8, ERF (Homo sapiens, UniProt P50548 1-548)
T8 sequence: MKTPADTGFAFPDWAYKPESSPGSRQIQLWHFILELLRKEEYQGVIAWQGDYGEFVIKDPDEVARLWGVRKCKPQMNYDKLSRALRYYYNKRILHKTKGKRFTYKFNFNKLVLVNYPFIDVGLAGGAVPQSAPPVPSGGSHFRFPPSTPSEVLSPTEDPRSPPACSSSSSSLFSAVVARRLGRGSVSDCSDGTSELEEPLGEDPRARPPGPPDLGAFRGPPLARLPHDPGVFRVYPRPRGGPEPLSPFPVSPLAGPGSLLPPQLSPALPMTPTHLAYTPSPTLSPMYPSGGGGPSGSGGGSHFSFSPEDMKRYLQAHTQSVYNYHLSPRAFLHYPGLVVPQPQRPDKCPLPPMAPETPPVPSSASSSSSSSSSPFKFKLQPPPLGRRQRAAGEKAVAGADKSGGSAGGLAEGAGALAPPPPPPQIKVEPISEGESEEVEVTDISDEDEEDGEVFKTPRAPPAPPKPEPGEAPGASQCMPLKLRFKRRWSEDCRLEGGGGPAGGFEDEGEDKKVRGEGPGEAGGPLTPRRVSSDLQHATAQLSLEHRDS
In short: as §1

ETV3L = biological target: T9, ETV3L (Homo sapiens, UniProt Q6ZN32 1-361)
T9 sequence: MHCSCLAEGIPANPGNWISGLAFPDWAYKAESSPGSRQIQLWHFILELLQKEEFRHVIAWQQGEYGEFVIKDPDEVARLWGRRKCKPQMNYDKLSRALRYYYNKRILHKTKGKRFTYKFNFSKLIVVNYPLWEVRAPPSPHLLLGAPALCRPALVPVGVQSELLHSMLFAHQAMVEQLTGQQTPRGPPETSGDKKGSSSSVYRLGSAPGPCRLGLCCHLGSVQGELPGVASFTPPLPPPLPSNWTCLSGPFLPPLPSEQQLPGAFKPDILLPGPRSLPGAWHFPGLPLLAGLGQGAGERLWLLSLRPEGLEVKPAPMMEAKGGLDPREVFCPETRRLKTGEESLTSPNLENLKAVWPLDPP
In short: as §1

ETS2 = biological target: T10, ETS2 (Homo sapiens, UniProt P15036 1-469)
T10 sequence: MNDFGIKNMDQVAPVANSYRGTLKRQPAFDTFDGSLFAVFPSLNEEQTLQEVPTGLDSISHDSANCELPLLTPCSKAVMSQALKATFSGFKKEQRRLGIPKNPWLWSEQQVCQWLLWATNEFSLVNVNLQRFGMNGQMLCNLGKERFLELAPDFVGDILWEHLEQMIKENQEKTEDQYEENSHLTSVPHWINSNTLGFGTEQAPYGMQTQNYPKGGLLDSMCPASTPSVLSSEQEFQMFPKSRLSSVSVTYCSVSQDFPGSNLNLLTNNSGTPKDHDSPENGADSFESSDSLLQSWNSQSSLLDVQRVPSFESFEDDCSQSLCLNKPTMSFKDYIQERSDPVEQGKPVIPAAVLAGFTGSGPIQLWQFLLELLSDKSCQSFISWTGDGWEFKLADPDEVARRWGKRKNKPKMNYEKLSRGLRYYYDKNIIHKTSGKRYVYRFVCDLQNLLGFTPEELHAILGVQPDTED
In short: as §1

ETV3 = biological target: T11, ETV3 (Homo sapiens, UniProt P41162-2 1-143)
T11 sequence: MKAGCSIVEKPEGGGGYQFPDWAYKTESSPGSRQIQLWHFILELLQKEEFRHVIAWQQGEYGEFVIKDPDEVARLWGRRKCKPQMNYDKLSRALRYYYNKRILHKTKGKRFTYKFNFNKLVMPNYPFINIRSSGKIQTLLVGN
In short: as §1

ETV6 = ETV6 (Homo sapiens, UniProt P41212 1-452)
Sequence of ETV6 (P41212 whole entry): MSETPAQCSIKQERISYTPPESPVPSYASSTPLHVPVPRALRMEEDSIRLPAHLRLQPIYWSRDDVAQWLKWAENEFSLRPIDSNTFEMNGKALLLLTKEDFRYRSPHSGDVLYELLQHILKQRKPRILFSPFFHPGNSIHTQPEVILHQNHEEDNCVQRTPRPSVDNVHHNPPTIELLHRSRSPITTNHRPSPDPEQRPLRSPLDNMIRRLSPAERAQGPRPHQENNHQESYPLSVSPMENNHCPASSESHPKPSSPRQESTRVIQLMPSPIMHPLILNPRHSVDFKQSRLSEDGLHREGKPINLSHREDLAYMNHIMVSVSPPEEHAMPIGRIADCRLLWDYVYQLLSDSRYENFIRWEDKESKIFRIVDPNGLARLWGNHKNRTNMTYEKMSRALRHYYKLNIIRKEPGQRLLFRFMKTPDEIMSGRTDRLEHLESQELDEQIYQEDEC
In short: as §1

EHF = biological target: T12, EHF (Homo sapiens, UniProt Q9NZC4 1-300)
T12 sequence: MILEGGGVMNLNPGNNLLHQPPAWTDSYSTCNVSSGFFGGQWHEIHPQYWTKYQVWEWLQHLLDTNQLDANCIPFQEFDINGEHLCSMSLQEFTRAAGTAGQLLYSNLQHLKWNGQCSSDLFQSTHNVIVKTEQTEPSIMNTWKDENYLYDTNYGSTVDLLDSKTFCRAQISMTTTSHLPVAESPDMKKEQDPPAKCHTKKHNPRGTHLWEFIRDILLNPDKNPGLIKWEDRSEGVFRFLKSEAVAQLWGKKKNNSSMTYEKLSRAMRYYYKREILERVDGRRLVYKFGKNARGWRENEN
In short: as §1

ETV1 = ETV1 (Homo sapiens, UniProt P50549 1-477)
Sequence of ETV1 (P50549 whole entry): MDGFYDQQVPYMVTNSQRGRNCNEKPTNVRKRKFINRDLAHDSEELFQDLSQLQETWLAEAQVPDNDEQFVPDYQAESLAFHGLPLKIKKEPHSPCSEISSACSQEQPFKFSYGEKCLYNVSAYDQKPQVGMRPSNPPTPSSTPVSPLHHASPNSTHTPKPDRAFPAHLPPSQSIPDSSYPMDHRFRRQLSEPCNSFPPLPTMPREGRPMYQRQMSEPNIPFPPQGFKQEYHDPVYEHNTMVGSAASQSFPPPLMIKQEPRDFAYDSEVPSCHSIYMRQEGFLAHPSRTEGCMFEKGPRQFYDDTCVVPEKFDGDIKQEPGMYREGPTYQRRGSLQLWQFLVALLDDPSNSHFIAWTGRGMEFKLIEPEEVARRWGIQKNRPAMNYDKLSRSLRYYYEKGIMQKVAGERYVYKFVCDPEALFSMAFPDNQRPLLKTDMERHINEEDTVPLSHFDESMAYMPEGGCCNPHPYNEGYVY
In short: as §1

ETV7 = biological target: T13, ETV7 (Homo sapiens, UniProt Q9Y603 1-341)
T13 sequence: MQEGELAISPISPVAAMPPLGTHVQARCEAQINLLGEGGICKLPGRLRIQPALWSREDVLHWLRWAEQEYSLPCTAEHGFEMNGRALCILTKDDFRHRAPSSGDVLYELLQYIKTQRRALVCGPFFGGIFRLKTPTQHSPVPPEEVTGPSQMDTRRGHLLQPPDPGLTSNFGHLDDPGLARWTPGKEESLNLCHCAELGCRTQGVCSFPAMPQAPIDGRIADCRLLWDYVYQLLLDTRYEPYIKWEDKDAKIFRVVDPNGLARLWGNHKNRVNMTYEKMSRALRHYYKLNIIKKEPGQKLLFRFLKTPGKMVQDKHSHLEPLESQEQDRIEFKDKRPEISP
In short: as §1

AGTCTC
binding signal (FLI1): 1.04 fold enrichment (6-mer frequency, TF over GST control) | binding signal (ELK1): 1.02 fold enrichment (6-mer frequency, TF over GST control) | binding signal (GABPA): 1.01 fold enrichment (6-mer frequency, TF over GST control) | binding signal (ERG): 1.06 fold enrichment (6-mer frequency, TF over GST control) | binding signal (ELF1): 1.05 fold enrichment (6-mer frequency, TF over GST control) | binding signal (ELK3): 1.03 fold enrichment (6-mer frequency, TF over GST control) | binding signal (SPIC): 1.1 fold enrichment (6-mer frequency, TF over GST control) | binding signal (ELK4): 1.05 fold enrichment (6-mer frequency, TF over GST control) | binding signal (ERF): 1.04 fold enrichment (6-mer frequency, TF over GST control) | binding signal (ETV3L): 1.06 fold enrichment (6-mer frequency, TF over GST control) | binding signal (ETS2): 1.05 fold enrichment (6-mer frequency, TF over GST control) | binding signal (ETV3): 1.09 fold enrichment (6-mer frequency, TF over GST control) | binding signal (ETV6): 1.04 fold enrichment (6-mer frequency, TF over GST control)

TAGACT
binding signal (FLI1): 1.03 fold enrichment (6-mer frequency, TF over GST control) | binding signal (GABPA): 1.02 fold enrichment (6-mer frequency, TF over GST control) | binding signal (ERG): 1.05 fold enrichment (6-mer frequency, TF over GST control) | binding signal (ELF1): 1.09 fold enrichment (6-mer frequency, TF over GST control) | binding signal (EHF): 1.04 fold enrichment (6-mer frequency, TF over GST control) | binding signal (SPIC): 1.03 fold enrichment (6-mer frequency, TF over GST control) | binding signal (ETV1): 1.02 fold enrichment (6-mer frequency, TF over GST control) | binding signal (ERF): 1.07 fold enrichment (6-mer frequency, TF over GST control) | binding signal (ETV3L): 1 fold enrichment (6-mer frequency, TF over GST control) | binding signal (ETS2): 1.02 fold enrichment (6-mer frequency, TF over GST control) | binding signal (ETV7): 1.05 fold enrichment (6-mer frequency, TF over GST control)
